Measurements published in PubChem BioAssay (NCI).
This is part of a sample that, as a whole, favours compounds with a hit. Of some 83,000 tested, about 20% had one in any assay.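 96-well plates, one dose, 48 hours. Percent growth reported; active if below 10.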 Unmarked numbers belong to inactive results. The source made the active and inactive calls.

Assays:
Assay in all cases: NCI-60 one-dose screen, 48 h (100 = growth as untreated, 0 = no growth, -100 = all killed)
Conditions in all cases: 10 µM
DU-145 prostate = tested on: DU-145 prostate
K-562 leukemia = tested on: K-562 leukemia
MALME-3M melanoma = tested on: MALME-3M melanoma
MDA-MB-231 breast = tested on: MDA-MB-231 breast
SF-268 CNS = tested on: SF-268 CNS
SF-295 CNS = tested on: SF-295 CNS
SF-539 CNS = tested on: SF-539 CNS
UACC-257 melanoma = tested on: UACC-257 melanoma
M14 melanoma = tested on: M14 melanoma
HCT-15 colon = tested on: HCT-15 colon
HT29 colon = tested on: HT29 colon
SNB-75 CNS = tested on: SNB-75 CNS
SNB-19 CNS = tested on: SNB-19 CNS
U251 CNS = tested on: U251 CNS
PC-3 prostate = tested on: PC-3 prostate
SK-MEL-5 melanoma = tested on: SK-MEL-5 melanoma
LOX IMVI melanoma = tested on: LOX IMVI melanoma
SK-MEL-28 melanoma = tested on: SK-MEL-28 melanoma
UACC-62 melanoma = tested on: UACC-62 melanoma

Compound	growth (DU-145 prostate)	growth (K-562 leukemia)	growth (MALME-3M melanoma)	growth (MDA-MB-231 breast)	growth (SF-268 CNS)	growth (SF-295 CNS)	growth (SF-539 CNS)	growth (UACC-257 melanoma)	growth (M14 melanoma)	growth (HCT-15 colon)	growth (HT29 colon)	growth (SNB-75 CNS)	growth (SNB-19 CNS)	growth (U251 CNS)	growth (PC-3 prostate)	growth (SK-MEL-5 melanoma)	growth (LOX IMVI melanoma)	growth (SK-MEL-28 melanoma)	growth (UACC-62 melanoma)
CCNCCCn1c2c(c3cc(OC)c(OC)cc3c1=O)C(=O)c1cc3c(nc1-2)OCO3	12.1%	-18.2% (active)	-93.5% (active)	-91.6% (active)	8.1% (active)	4.2% (active)	-44.1% (active)	45.4%	0.853% (active)	-83% (active)	26.1%	56.5%	24.9%	21.7%	43.7%	22.5%	-97.9% (active)	71%	–
Cc1noc2c(Cc3ccccc3)nn(CC(=O)N/N=C/c3ccc(Br)cc3)c(=O)c12	61.1%	87.2%	64.9%	20.6%	75.5%	50.6%	74.4%	101%	101%	76.5%	71.1%	35.3%	75.4%	18.4%	82.7%	85.5%	–	99.5%	79.7%
Cc1ccn2c(C(=O)c3ccc(Br)cc3)cc(-c3cc(-c4ccc(N(C)C)cc4)c(C#N)c(N)n3)c2c1	56.2%	68.7%	-1.54% (active)	39.5%	68%	68.1%	24.2%	79.7%	57.7%	39.7%	34.6%	118%	67.8%	19.9%	64.4%	53.1%	–	51.1%	76.7%
CC(=O)Oc1ccccc1C(=O)Oc1ccc(C(=O)/C=C/c2ccncc2)cc1	46.2%	11.6%	86.2%	40.8%	75%	59.1%	-35.6% (active)	94.9%	47.6%	-4.84% (active)	22%	102%	47.2%	14.7%	–	71.2%	-44.2% (active)	68.8%	50.6%
COc1cc(/C=C/C(=O)c2ccc(F)cc2)ccc1Oc1nc(Nc2ccc(F)cc2)nc(N(C)C)n1	78.4%	25.7%	84.4%	59.4%	54.8%	53.1%	77.5%	47.7%	68.6%	37.2%	60.4%	72.5%	68.6%	9.68% (active)	–	40%	-56.3% (active)	–	51%
O=C(CNc1nc(-c2ccccc2)cs1)Nc1ccc(Cl)cc1[N+](=O)[O-]	10.1%	4.23% (active)	-70.5% (active)	-66.7% (active)	-58.4% (active)	-49.7% (active)	-86.8% (active)	-17.2% (active)	-13.1% (active)	-78.5% (active)	-14.8% (active)	-19.2% (active)	5.15% (active)	-52.1% (active)	–	-100% (active)	-97.2% (active)	–	-70.5% (active)
CN(C)c1ccc(/C=C/c2nc3ccccc3c(=O)n2CC(=O)Nc2ccccc2)cc1	42.1%	55.6%	15.7%	33.4%	57.3%	35.5%	-26.8% (active)	60.4%	81.4%	52.4%	63.6%	62.6%	62.9%	16.5%	67.5%	62%	–	35.6%	43.7%
COc1cc2c3c(n(CCCN4CCOCC4)c(=O)c2cc1OC)-c1nc2c(cc1C3=O)OCO2	3.38% (active)	25.9%	40.2%	6.41% (active)	21.9%	-30.8% (active)	-38.7% (active)	51%	13.4%	41.5%	7.3% (active)	49.9%	15%	-18.9% (active)	–	-6.78% (active)	-76.6% (active)	66.1%	–
COc1ccc(/C=C/C(=O)c2ccc(N3CCN(C)CC3)cc2)c(C(F)(F)F)c1	41.3%	2.66% (active)	45.2%	37.4%	70.8%	18.4%	14.6%	63.3%	38.3%	-68.5% (active)	-52% (active)	97.7%	54.5%	5.33% (active)	43.5%	36.7%	-86.4% (active)	52%	–
COc1ccc(CN2[C@H](C(=O)NCCCCCCC(=O)NO)Cc3c([nH]c4ccccc34)[C@H]2C2CC2)cc1	9.36% (active)	7.5% (active)	1.45% (active)	-23% (active)	14.5%	-58.8% (active)	2.87% (active)	9.9% (active)	17.6%	8.85% (active)	6.33% (active)	10.2%	6.72% (active)	-20.8% (active)	19.1%	-88% (active)	–	9.84% (active)	-68.6% (active)
COC(=O)C[C@](O)(CCCC(C)(C)O)C(=O)O[C@H]1C(OC)=C[C@@]23CCC(=O)N2CCc2cc4c(cc2[C@@H]13)OCO4	103%	96.7%	81.5%	117%	101%	103%	93.3%	109%	102%	97.8%	93.6%	94.6%	84.4%	114%	89.5%	98.3%	–	103%	89.5%
CCOC(=O)C1=C(N)N(c2ccccc2)C2=C(C(=O)CC(C)(C)C2)C1c1ccccc1OC (stereo unspecified)	99.6%	97.2%	91.3%	92.5%	114%	89.2%	92.6%	107%	111%	96.3%	103%	94%	92.2%	111%	89.2%	97.2%	–	110%	80.4%
COc1ccc(Nc2nc(N)n(Cc3cccc(Br)c3)n2)cc1	22.6%	7.86% (active)	-25% (active)	-5.79% (active)	16%	4.42% (active)	-3.08% (active)	6.73% (active)	0.65% (active)	8.53% (active)	31.9%	11.7%	18.6%	24.7%	13.1%	-93.3% (active)	-67.3% (active)	5.84% (active)	–
COc1ccc(CN2[C@@H](C(=O)NCc3ccc(C(=O)NO)cc3)Cc3c([nH]c4ccccc34)[C@@H]2C)cc1	18.6%	12%	0.926% (active)	13%	24.8%	6.57% (active)	17.2%	32.1%	23.3%	19.1%	17.6%	15.8%	40.3%	33%	29%	-21.1% (active)	1.67% (active)	–	–
O=C(CSc1nnc(-c2c[nH]c3ccccc23)n1-c1ccccc1)Nc1ccc(C(=O)/C=C/c2ccccc2Cl)cc1	82%	55.9%	64.6%	78%	66.5%	72%	42.6%	107%	87.7%	67%	91.6%	80.3%	84.8%	65.7%	61.2%	89.8%	56.6%	96.3%	–
O=C(CNc1nc(-c2ccccc2)cs1)Nc1cccc([N+](=O)[O-])c1	-98.6% (active)	8.88% (active)	-90.5% (active)	-88.7% (active)	-57.7% (active)	-94.2% (active)	-100% (active)	-71.5% (active)	-87.6% (active)	-79.4% (active)	-61.6% (active)	-36.5% (active)	-88.1% (active)	-62.6% (active)	–	-100% (active)	-100% (active)	-84.9% (active)	-84% (active)
O=C(CNc1nc(-c2ccccc2)cs1)Nc1cccc(Cl)c1	53.5%	19.6%	64.1%	30.8%	30.6%	22.4%	42.3%	62.9%	34%	5.51% (active)	32.1%	50.2%	51%	26.9%	18.9%	35.5%	7.96% (active)	–	–
